Assay results published in PubChem BioAssay (NCATS).
Records with an inconclusive call do not appear. The source made the active and inactive calls. Calls come from the whole dose curve; as a rule, active = well fitted cell-killing curve with a large enough effect; inconclusive = small, poorly fitted or top-dose-only effect; inactive = flat fitted curve, though single readings scatter.

Tests used:
[1] = Cell Viability - LYMP2-025 (AID 976);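 note: series mostly up to about 92 µM; cells exposed to compound for 24 h at 37 °C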
Outline: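 In qHTS format, LYMP2-025 lymphoblastoid cells in complete culture medium received compound for 24 hr; ATP-based CellTiter-Glo signal gave viability, with AC50 derived by Hill equation.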

[2] = Cell Viability - LYMP2-006 (AID 978);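 note: cells exposed to compound for 24 hours; nearly all actives have a fitted effect of over 60% in size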; note: potency is the fitted concentration of half-maximal effect
Outline: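 Cells are seeded at 2500 per well and rested 5 hr at 37 C. Compounds are added across a concentration series for 24 hr at 37 C, after which ATP is quantified by luciferase luminescence.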

[3] = Cell Viability - LYMP2-007 (AID 979);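 note: cells exposed to compound for 24 h before reading; nearly all actives have a fitted effect of over 60% in size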; note: potency is the fitted concentration of half-maximal effect
Outline: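 Acute toxicity is scored as a concentration-dependent fall in intracellular ATP in human lymphoblastoid cells treated 24 hr at 37 C, measured by luciferase luminescence; Hill-equation modelling yields AC50.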

[4] = Cell Viability - LYMP2-008 (AID 980); note: nearly all actives have a fitted effect of over 60% in size; note: potency is the fitted concentration of half-maximal effect
Outline: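 Acute cytotoxicity is scored as concentration-dependent loss of cellular ATP in a human lymphoblastoid line after 24 hr treatment at 37 C. ATP is quantified by luciferase luminescence.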

[5] = Cell Viability - LYMP2-010 (AID 981);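 note: cells exposed to compound for 24 hours at 37 °C; nearly all actives have a fitted effect of over 55% in size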; note: potency is the fitted concentration of half-maximal effect
Outline: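 Acute toxicity is scored as a concentration-dependent loss of cellular ATP in human lymphoblastoid cells after 24 hr compound exposure in complete medium. Tetraoctylammonium bromide is the positive control.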

[6] = Cell Viability - LYMP2-012 (AID 982);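 note: cellular ATP by luciferase luminescence where a drop means cytotoxicity; cells exposed to compound for one day before reading; nearly all actives have a fitted effect of over 55% in size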; note: potency is the fitted concentration of half-maximal effect
[7] = Cell Viability - LYMP2-014 (AID 983);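 note: cells exposed to compound for 24 h at 37 °C; nearly all actives have a fitted effect of over 50% in size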; note: potency is the fitted concentration of half-maximal effect
Outline: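 Decrease in intracellular ATP after 24 hr treatment at 37 C, measured by luciferase luminescence, indicated cytotoxicity. Concentration-response data were fitted with the standard Hill equation to give AC50.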

[8] = Cell Viability - LYMP2-016 (AID 984);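 note: cells exposed to compound for 24 hours at 37 °C; nearly all actives have a fitted effect of over 55% in size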; note: potency is the fitted concentration of half-maximal effect
Outline: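 Cells were seeded at 2500 per well and rested 5 hr before a 24 hr compound exposure at 37 C. Viability was then gauged as cellular ATP by luciferase luminescence, with AC50 values fitted to the Hill equation.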

[9] = Cell Viability - LYMP2-018 (AID 985); note: nearly all actives have a fitted effect of over 50% in size; note: potency is the fitted concentration of half-maximal effect
Outline: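 Acute cytotoxicity is scored as a concentration-dependent drop in intracellular ATP after 24 hr exposure of the lymphoblastoid line in complete culture medium, measured by luciferase luminescence. Potency is expressed as AC50 from Hill modelling.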

[10] = Cell Viability - LYMP2-002 (AID 977);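 note: compound exposure lasted 24 h at 37 °C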; note: potency is the fitted concentration of half-maximal effect
Outline: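 Cytotoxicity is scored as concentration-dependent loss of cellular ATP in a human lymphoblastoid line after 24 hr compound treatment at 37 C. AC50 is obtained by modelling concentration-response data with the Hill equation.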

Measured: Potency

C=C(C)C(=O)OCCCCCCCCCC
inactive: [1] | [2] | [3] | [4] | [5] | [6] | [7] | [8] | [9]

N#CCc1ccccc1[N+](=O)[O-]
inactive: [1] | [2] | [4] | [5] | [6] | [7] | [8] | [9]

Cc1ccc(C(C)(C)C)cc1
inactive: [1] | [2] | [4] | [5] | [6] | [7] | [8] | [9]

CCC1CO1 (centres undefined)
inactive: [1] | [2] | [3] | [4] | [5] | [6] | [7] | [8] | [9]

CC(=O)OC(C)=O
inactive: [1] | [2] | [3] | [4] | [5] | [6] | [7] | [8] | [9]

O=C(O)c1ccc(Cl)c(Cl)c1
inactive: [1] | [2] | [3] | [5] | [6] | [7] | [8] | [9]

C=C(C)C(=O)OCCCCCC
inactive: [1] | [2] | [3] | [4] | [5] | [6] | [7] | [8] | [9]

O=C1NC(=O)c2cc([N+](=O)[O-])ccc21
inactive: [1] | [2] | [3] | [5] | [6] | [7] | [8] | [9]

CNC(=O)N(c1ccccc1)c1ccccc1
inactive: [10] | [2] | [3] | [4] | [5] | [6] | [7] | [8] | [9]

Cc1ccccc1C=O
inactive: [1] | [2] | [3] | [4] | [5] | [6] | [7] | [8] | [9]

CC(C)(O)CCC(C)(C)O
inactive: [10] | [2] | [3] | [4] | [5] | [6] | [7] | [8] | [9]

CCCOCC(C)O (centres undefined)
inactive: [1] | [2] | [3] | [4] | [5] | [6] | [7] | [8] | [9]

O=P(O)(OCc1ccccc1)OCc1ccccc1
inactive: [1] | [2] | [3] | [4] | [5] | [6] | [7] | [8] | [9]

CNc1ccccc1
inactive: [1] | [2] | [3] | [4] | [5] | [6] | [7] | [8] | [9]

C=CCCCCCCC=C
inactive: [1] | [2] | [3] | [4] | [5] | [6] | [7] | [8] | [9]

CC1=C(/C=C/C(C)=C/C=C/C(C)=C\C=O)C(C)(C)CCC1
active: [10] 50.1 µM | [2] 50.1 µM | [3] 50.1 µM | [4] 50.1 µM | [5] 39.8 µM | [7] 63.1 µM

CC(C)(c1cc(Br)c(OCC(Br)CBr)c(Br)c1)c1cc(Br)c(OCC(Br)CBr)c(Br)c1 (centres undefined)
inactive: [1] | [2] | [4] | [5] | [6] | [7] | [8] | [9]

CC(C)=CCl
inactive: [1] | [2] | [3] | [4] | [5] | [6] | [7] | [8] | [9]

O=Cc1cccc(Br)c1
inactive: [1] | [2] | [3] | [4] | [5] | [6] | [7] | [8] | [9]

[O-]/[N+](=N\O)c1ccccc1
inactive: [1] | [2] | [3] | [4] | [5] | [6] | [7] | [8] | [9]

C=CC(=O)NC(C)C
inactive: [1] | [2] | [4] | [5] | [6] | [7] | [8] | [9]

Nc1ccccc1S(=O)(=O)O
inactive: [1] | [2] | [5] | [6] | [7] | [8] | [9]

CC(=O)Nc1ccc(N)cc1
inactive: [1] | [2] | [3] | [4] | [5] | [6] | [7] | [8] | [9]

C=CCn1c(=O)n(CC=C)c(=O)n(CC=C)c1=O
inactive: [1] | [2] | [3] | [4] | [5] | [6] | [7] | [8] | [9]

O=C1OC(=O)c2cc([N+](=O)[O-])ccc21
inactive: [1] | [2] | [3] | [4] | [6] | [7] | [8] | [9]

Nc1nc(CC(=O)O)cs1
inactive: [1] | [2] | [3] | [4] | [5] | [6] | [7] | [8] | [9]

O=[N+]([O-])c1ccc(CCO)cc1
inactive: [1] | [3]

CCCCC/C=C/C=C/C=O
active: [2] 50.1 µM | [3] 39.8 µM | [4] 39.8 µM | [5] 39.8 µM | [6] 50.1 µM | [7] 50.1 µM | [8] 50.1 µM | [9] 79.4 µM

CCCCOCCOCCOCCCC
inactive: [1] | [2] | [3] | [4] | [5] | [6] | [7] | [8] | [9]

CCCCC(CC)CNCC(CC)CCCC (centres undefined)
inactive: [1] | [2] | [3] | [4] | [5] | [6] | [7] | [8] | [9]

CCCCCCCCC/C=C/CC1CC(=O)OC1=O (centres undefined)
inactive: [1] | [2] | [3] | [4] | [5] | [6] | [7] | [8] | [9]

CCCCCO
inactive: [1] | [2] | [4] | [5] | [6] | [7] | [8] | [9]

CC(=O)c1ccccc1[N+](=O)[O-]
inactive: [1] | [2] | [4] | [5] | [6] | [7] | [8] | [9]

CC(=O)c1ccc([N+](=O)[O-])cc1
inactive: [1] | [2] | [3] | [4] | [5] | [6] | [7] | [8] | [9]

CC(=C/C=C/C(C)=C/C=C/C=C(C)/C=C/C=C(C)/C=C/C(=O)O)/C=C/C(=O)O
inactive: [1] | [2] | [3] | [4] | [5] | [6] | [7] | [8] | [9]

CCCCC(CC)C(=O)O (centres undefined)
inactive: [1] | [2] | [3] | [5] | [6] | [7] | [8] | [9]

Nc1cccc(N)c1
inactive: [10] | [2] | [3] | [4] | [5] | [6] | [7] | [8] | [9]

Cc1ccc(C)c(O)c1
inactive: [1] | [2] | [3] | [4] | [5] | [6] | [7] | [8] | [9]
